# Assay results: article PMC11006913
# Substitutions are numbered along the chain they refer to.
# Key:
# Assay in all cases: PBM; 200 nM protein, PBS
# Conditions in all cases: dsDNA, one strand shown
# [1] = molecular target: CRX (Homo sapiens, UniProt O43186 26-111)
# [2] = molecular target: HOXC10 (Homo sapiens, UniProt Q9NYD6 254-340)
# [3] = molecular target: CRX (Homo sapiens, UniProt O43186 26-111, E42D)
# [4] = molecular target: HOXC10 (Homo sapiens, UniProt Q9NYD6 254-340, K271E)
# [5] = molecular target: CRX (Homo sapiens, UniProt O43186 26-111, R41L)
# Chain of CRX (Homo sapiens, UniProt O43186 26-111, R41L) (O43186 26-111 R41L): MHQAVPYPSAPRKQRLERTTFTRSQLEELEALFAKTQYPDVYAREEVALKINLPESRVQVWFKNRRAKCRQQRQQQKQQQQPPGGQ
# [6] = molecular target: HOXB6 (Homo sapiens, UniProt P17509 132-218, K202E)
# Chain of HOXB6 (Homo sapiens, UniProt P17509 132-218, K202E) (P17509 132-218 K202E): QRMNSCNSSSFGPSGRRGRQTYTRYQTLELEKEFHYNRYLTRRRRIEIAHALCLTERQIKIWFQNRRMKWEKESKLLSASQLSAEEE
# [7] = molecular target: HOXB6 (Homo sapiens, UniProt P17509 132-218)
# Chain of HOXB6 (Homo sapiens, UniProt P17509 132-218) (P17509 132-218): as the sequence (P17509 132-218 K202E) above, with E71K counted along it
# [8] = molecular target: T1, NKX2-6 (Homo sapiens, UniProt A6NCS4 118-204, R150C)
# T1 sequence: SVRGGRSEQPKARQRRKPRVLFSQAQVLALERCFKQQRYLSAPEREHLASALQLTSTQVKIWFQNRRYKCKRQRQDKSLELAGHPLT
# [9] = molecular target: NKX3-2 (Homo sapiens, UniProt P78367 192-278, P234S)
# Chain of NKX3-2 (Homo sapiens, UniProt P78367 192-278, P234S) (P78367 192-278 P234S): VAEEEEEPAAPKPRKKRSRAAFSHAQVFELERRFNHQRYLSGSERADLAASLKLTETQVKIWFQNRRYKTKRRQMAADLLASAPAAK
# [10] = molecular target: NKX3-2 (Homo sapiens, UniProt P78367 192-278)
# Chain of NKX3-2 (Homo sapiens, UniProt P78367 192-278) (P78367 192-278): as the sequence (P78367 192-278 P234S) above, with S43P counted along it
# [11] = molecular target: PITX2 (Homo sapiens, UniProt Q99697 72-157)
# [12] = molecular target: ALX1 (Homo sapiens, UniProt Q15699 118-204, L144V)
# Chain of ALX1 (Homo sapiens, UniProt Q15699 118-204, L144V) (Q15699 118-204 L144V): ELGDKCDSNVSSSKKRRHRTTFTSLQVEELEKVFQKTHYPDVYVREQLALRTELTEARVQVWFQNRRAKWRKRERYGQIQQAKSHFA
# [13] = molecular target: ALX1 (Homo sapiens, UniProt Q15699 118-204, L144R)
# Chain of ALX1 (Homo sapiens, UniProt Q15699 118-204, L144R) (Q15699 118-204 L144R): as the sequence (Q15699 118-204 L144V) above, with V27R counted along it
# [14] = molecular target: ALX1 (Homo sapiens, UniProt Q15699 118-204)
# Chain of ALX1 (Homo sapiens, UniProt Q15699 118-204) (Q15699 118-204): as the sequence (Q15699 118-204 L144V) above, with V27L counted along it
# [15] = molecular target: PROP1 (Homo sapiens, UniProt O75360 56-141)
# Chain of PROP1 (Homo sapiens, UniProt O75360 56-141) (O75360 56-141): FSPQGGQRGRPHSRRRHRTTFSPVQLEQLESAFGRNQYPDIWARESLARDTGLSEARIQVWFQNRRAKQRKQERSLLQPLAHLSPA
# [16] = molecular target: PROP1 (Homo sapiens, UniProt O75360 56-141, R99H)
# Chain of PROP1 (Homo sapiens, UniProt O75360 56-141, R99H) (O75360 56-141 R99H): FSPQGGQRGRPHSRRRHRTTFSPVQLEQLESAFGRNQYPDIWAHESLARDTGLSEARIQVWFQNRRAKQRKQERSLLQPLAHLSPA
# [17] = molecular target: PROP1 (Homo sapiens, UniProt O75360 56-141, F88S)
# Chain of PROP1 (Homo sapiens, UniProt O75360 56-141, F88S) (O75360 56-141 F88S): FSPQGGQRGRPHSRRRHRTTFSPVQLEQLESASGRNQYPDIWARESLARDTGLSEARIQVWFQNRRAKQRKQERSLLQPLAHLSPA
# [18] = molecular target: MSX2 (Homo sapiens, UniProt P35548 130-214)
# Chain of MSX2 (Homo sapiens, UniProt P35548 130-214) (P35548 130-214): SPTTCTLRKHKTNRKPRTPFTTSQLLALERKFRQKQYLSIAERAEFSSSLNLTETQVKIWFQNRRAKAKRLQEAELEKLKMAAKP
# [19] = molecular target: MSX2 (Homo sapiens, UniProt P35548 130-214, F161Y)
# Chain of MSX2 (Homo sapiens, UniProt P35548 130-214, F161Y) (P35548 130-214 F161Y): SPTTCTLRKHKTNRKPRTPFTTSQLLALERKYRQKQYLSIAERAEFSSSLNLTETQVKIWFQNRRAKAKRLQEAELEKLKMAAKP
# [20] = molecular target: T2, NKX2-6 (Homo sapiens, UniProt A6NCS4 118-204)
# T2 sequence: T1 sequence with C33R
# [21] = molecular target: VAX1 (Homo sapiens, UniProt Q5SQQ9 86-172)
# Chain of VAX1 (Homo sapiens, UniProt Q5SQQ9 86-172) (Q5SQQ9 86-172): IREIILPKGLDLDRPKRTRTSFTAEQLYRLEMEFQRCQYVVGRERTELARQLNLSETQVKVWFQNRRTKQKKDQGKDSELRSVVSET
# [22] = molecular target: T3, NKX2-6 (Homo sapiens, UniProt A6NCS4 118-204, F151L)
# T3 sequence: T1 sequence with C33R, F34L
# [23] = molecular target: VAX1 (Homo sapiens, UniProt Q5SQQ9 86-172, T142I)
# Chain of VAX1 (Homo sapiens, UniProt Q5SQQ9 86-172, T142I) (Q5SQQ9 86-172 T142I): as the sequence (Q5SQQ9 86-172) above, with T57I counted along it
# [24] = molecular target: VAX1 (Homo sapiens, UniProt Q5SQQ9 86-172, K157R)
# Chain of VAX1 (Homo sapiens, UniProt Q5SQQ9 86-172, K157R) (Q5SQQ9 86-172 K157R): as the sequence (Q5SQQ9 86-172) above, with K72R counted along it
# Chain of CRX (Homo sapiens, UniProt O43186 26-111, E42D) (O43186 26-111 E42D): as the sequence (O43186 26-111 R41L) above, with L16R, E17D counted along it
# Chain of CRX (Homo sapiens, UniProt O43186 26-111) (O43186 26-111): as the sequence (O43186 26-111 R41L) above, with L16R counted along it
# Chain of HOXC10 (Homo sapiens, UniProt Q9NYD6 254-340, K271E) (Q9NYD6 254-340 K271E): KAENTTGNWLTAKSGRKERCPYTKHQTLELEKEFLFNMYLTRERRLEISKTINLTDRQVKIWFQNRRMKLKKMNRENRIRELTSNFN
# Chain of HOXC10 (Homo sapiens, UniProt Q9NYD6 254-340) (Q9NYD6 254-340): as the sequence (Q9NYD6 254-340 K271E) above, with E18K counted along it
sequence,measurement,setting,value
CGGCGTCC,binding signal,[1],"7.94 upbm affinity estimate (log intensity, higher = more binding, comparable within an allelic series)"
same,binding signal,[2],"10 upbm affinity estimate (log intensity, higher = more binding, comparable within an allelic series)"
same,binding signal,[3],"8 upbm affinity estimate (log intensity, higher = more binding, comparable within an allelic series)"
same,binding signal,[4],"10.1 upbm affinity estimate (log intensity, higher = more binding, comparable within an allelic series)"
same,binding signal,[5],"8.06 upbm affinity estimate (log intensity, higher = more binding, comparable within an allelic series)"
CAGGGCGG,binding signal,[1],"8.46 upbm affinity estimate (log intensity, higher = more binding, comparable within an allelic series)"
same,binding signal,[6],"8.95 upbm affinity estimate (log intensity, higher = more binding, comparable within an allelic series)"
same,binding signal,[3],"8.33 upbm affinity estimate (log intensity, higher = more binding, comparable within an allelic series)"
same,binding signal,[5],"8.31 upbm affinity estimate (log intensity, higher = more binding, comparable within an allelic series)"
same,binding signal,[7],"8.83 upbm affinity estimate (log intensity, higher = more binding, comparable within an allelic series)"
AGCTCAGG,binding signal,[1],"9.99 upbm affinity estimate (log intensity, higher = more binding, comparable within an allelic series)"
same,binding signal,[3],"9.91 upbm affinity estimate (log intensity, higher = more binding, comparable within an allelic series)"
AGGCCTTA,binding signal,[1],"10.1 upbm affinity estimate (log intensity, higher = more binding, comparable within an allelic series)"
same,binding signal,[3],"9.82 upbm affinity estimate (log intensity, higher = more binding, comparable within an allelic series)"
CTTACGAC,binding signal,[1],"10.1 upbm affinity estimate (log intensity, higher = more binding, comparable within an allelic series)"
same,binding signal,[3],"10 upbm affinity estimate (log intensity, higher = more binding, comparable within an allelic series)"
GACGCGCC,binding signal,[1],"8.22 upbm affinity estimate (log intensity, higher = more binding, comparable within an allelic series)"
same,binding signal,[8],"9.4 upbm affinity estimate (log intensity, higher = more binding, comparable within an allelic series)"
same,binding signal,[3],"8.15 upbm affinity estimate (log intensity, higher = more binding, comparable within an allelic series)"
same,binding signal,[9],"10.5 upbm affinity estimate (log intensity, higher = more binding, comparable within an allelic series)"
same,binding signal,[5],"8.22 upbm affinity estimate (log intensity, higher = more binding, comparable within an allelic series)"
same,binding signal,[10],"10.5 upbm affinity estimate (log intensity, higher = more binding, comparable within an allelic series)"
CCGGATTA,binding signal,[1],"13.5 upbm affinity estimate (log intensity, higher = more binding, comparable within an allelic series)"
same,binding signal,[3],"13.6 upbm affinity estimate (log intensity, higher = more binding, comparable within an allelic series)"
same,binding signal,[11],"13.1 upbm affinity estimate (log intensity, higher = more binding, comparable within an allelic series)"
same,binding signal,[5],"13.5 upbm affinity estimate (log intensity, higher = more binding, comparable within an allelic series)"
ATGGATTA,binding signal,[1],"13.2 upbm affinity estimate (log intensity, higher = more binding, comparable within an allelic series)"
same,binding signal,[3],"13.2 upbm affinity estimate (log intensity, higher = more binding, comparable within an allelic series)"
same,binding signal,[11],"13.2 upbm affinity estimate (log intensity, higher = more binding, comparable within an allelic series)"
same,binding signal,[5],"13 upbm affinity estimate (log intensity, higher = more binding, comparable within an allelic series)"
AAATCTGC,binding signal,[1],"10.8 upbm affinity estimate (log intensity, higher = more binding, comparable within an allelic series)"
same,binding signal,[3],"10.6 upbm affinity estimate (log intensity, higher = more binding, comparable within an allelic series)"
same,binding signal,[12],"8.09 upbm affinity estimate (log intensity, higher = more binding, comparable within an allelic series)"
same,binding signal,[13],"8 upbm affinity estimate (log intensity, higher = more binding, comparable within an allelic series)"
same,binding signal,[5],"10.6 upbm affinity estimate (log intensity, higher = more binding, comparable within an allelic series)"
same,binding signal,[14],"8.23 upbm affinity estimate (log intensity, higher = more binding, comparable within an allelic series)"
CATAATCC,binding signal,[1],"13.4 upbm affinity estimate (log intensity, higher = more binding, comparable within an allelic series)"
same,binding signal,[3],"13.4 upbm affinity estimate (log intensity, higher = more binding, comparable within an allelic series)"
same,binding signal,[11],"13.1 upbm affinity estimate (log intensity, higher = more binding, comparable within an allelic series)"
same,binding signal,[15],"8.29 upbm affinity estimate (log intensity, higher = more binding, comparable within an allelic series)"
same,binding signal,[16],"7.92 upbm affinity estimate (log intensity, higher = more binding, comparable within an allelic series)"
same,binding signal,[17],"7.15 upbm affinity estimate (log intensity, higher = more binding, comparable within an allelic series)"
same,binding signal,[5],"13.4 upbm affinity estimate (log intensity, higher = more binding, comparable within an allelic series)"
GGATTAAC,binding signal,[1],"13.6 upbm affinity estimate (log intensity, higher = more binding, comparable within an allelic series)"
same,binding signal,[3],"13.6 upbm affinity estimate (log intensity, higher = more binding, comparable within an allelic series)"
same,binding signal,[11],"13.3 upbm affinity estimate (log intensity, higher = more binding, comparable within an allelic series)"
same,binding signal,[5],"13.5 upbm affinity estimate (log intensity, higher = more binding, comparable within an allelic series)"
GGGATTAA,binding signal,[1],"13.7 upbm affinity estimate (log intensity, higher = more binding, comparable within an allelic series)"
same,binding signal,[3],"13.8 upbm affinity estimate (log intensity, higher = more binding, comparable within an allelic series)"
same,binding signal,[11],"13.6 upbm affinity estimate (log intensity, higher = more binding, comparable within an allelic series)"
same,binding signal,[5],"13.7 upbm affinity estimate (log intensity, higher = more binding, comparable within an allelic series)"
ACTAATCC,binding signal,[1],"13.6 upbm affinity estimate (log intensity, higher = more binding, comparable within an allelic series)"
same,binding signal,[3],"13.7 upbm affinity estimate (log intensity, higher = more binding, comparable within an allelic series)"
same,binding signal,[11],"13.4 upbm affinity estimate (log intensity, higher = more binding, comparable within an allelic series)"
same,binding signal,[5],"13.4 upbm affinity estimate (log intensity, higher = more binding, comparable within an allelic series)"
GCAAGGAC,binding signal,[1],"8.57 upbm affinity estimate (log intensity, higher = more binding, comparable within an allelic series)"
same,binding signal,[3],"8.32 upbm affinity estimate (log intensity, higher = more binding, comparable within an allelic series)"
same,binding signal,[12],"6.53 upbm affinity estimate (log intensity, higher = more binding, comparable within an allelic series)"
same,binding signal,[13],"6.6 upbm affinity estimate (log intensity, higher = more binding, comparable within an allelic series)"
same,binding signal,[5],"8.3 upbm affinity estimate (log intensity, higher = more binding, comparable within an allelic series)"
same,binding signal,[14],"6.36 upbm affinity estimate (log intensity, higher = more binding, comparable within an allelic series)"
AGGATTAT,binding signal,[1],"13.4 upbm affinity estimate (log intensity, higher = more binding, comparable within an allelic series)"
same,binding signal,[3],"13.5 upbm affinity estimate (log intensity, higher = more binding, comparable within an allelic series)"
same,binding signal,[11],"13.2 upbm affinity estimate (log intensity, higher = more binding, comparable within an allelic series)"
same,binding signal,[5],"13.5 upbm affinity estimate (log intensity, higher = more binding, comparable within an allelic series)"
AATAATCC,binding signal,[1],"13.4 upbm affinity estimate (log intensity, higher = more binding, comparable within an allelic series)"
same,binding signal,[3],"13.4 upbm affinity estimate (log intensity, higher = more binding, comparable within an allelic series)"
same,binding signal,[11],"13 upbm affinity estimate (log intensity, higher = more binding, comparable within an allelic series)"
same,binding signal,[18],"11.5 upbm affinity estimate (log intensity, higher = more binding, comparable within an allelic series)"
same,binding signal,[19],"11.3 upbm affinity estimate (log intensity, higher = more binding, comparable within an allelic series)"
same,binding signal,[5],"13.4 upbm affinity estimate (log intensity, higher = more binding, comparable within an allelic series)"
AAGATTAA,binding signal,[1],"12.9 upbm affinity estimate (log intensity, higher = more binding, comparable within an allelic series)"
same,binding signal,[3],"12.9 upbm affinity estimate (log intensity, higher = more binding, comparable within an allelic series)"
same,binding signal,[11],"12.5 upbm affinity estimate (log intensity, higher = more binding, comparable within an allelic series)"
same,binding signal,[5],"12.6 upbm affinity estimate (log intensity, higher = more binding, comparable within an allelic series)"
GTTGGCCA,binding signal,[1],"8.35 upbm affinity estimate (log intensity, higher = more binding, comparable within an allelic series)"
same,binding signal,[3],"8.33 upbm affinity estimate (log intensity, higher = more binding, comparable within an allelic series)"
same,binding signal,[11],"8.06 upbm affinity estimate (log intensity, higher = more binding, comparable within an allelic series)"
same,binding signal,[5],"8.24 upbm affinity estimate (log intensity, higher = more binding, comparable within an allelic series)"
CGGACACG,binding signal,[1],"8.06 upbm affinity estimate (log intensity, higher = more binding, comparable within an allelic series)"
same,binding signal,[3],"8.04 upbm affinity estimate (log intensity, higher = more binding, comparable within an allelic series)"
same,binding signal,[12],"6.53 upbm affinity estimate (log intensity, higher = more binding, comparable within an allelic series)"
same,binding signal,[13],"6.6 upbm affinity estimate (log intensity, higher = more binding, comparable within an allelic series)"
same,binding signal,[5],"8.13 upbm affinity estimate (log intensity, higher = more binding, comparable within an allelic series)"
same,binding signal,[14],"6.41 upbm affinity estimate (log intensity, higher = more binding, comparable within an allelic series)"
CTTAATCC,binding signal,[1],"13.7 upbm affinity estimate (log intensity, higher = more binding, comparable within an allelic series)"
same,binding signal,[3],"13.8 upbm affinity estimate (log intensity, higher = more binding, comparable within an allelic series)"
same,binding signal,[11],"13.5 upbm affinity estimate (log intensity, higher = more binding, comparable within an allelic series)"
same,binding signal,[5],"13.5 upbm affinity estimate (log intensity, higher = more binding, comparable within an allelic series)"
GCGGATTA,binding signal,[1],"13.6 upbm affinity estimate (log intensity, higher = more binding, comparable within an allelic series)"
same,binding signal,[3],"13.7 upbm affinity estimate (log intensity, higher = more binding, comparable within an allelic series)"
same,binding signal,[11],"13.3 upbm affinity estimate (log intensity, higher = more binding, comparable within an allelic series)"
same,binding signal,[5],"13.6 upbm affinity estimate (log intensity, higher = more binding, comparable within an allelic series)"
GGATTAGA,binding signal,[1],"13.3 upbm affinity estimate (log intensity, higher = more binding, comparable within an allelic series)"
same,binding signal,[3],"13.2 upbm affinity estimate (log intensity, higher = more binding, comparable within an allelic series)"
same,binding signal,[11],"13.1 upbm affinity estimate (log intensity, higher = more binding, comparable within an allelic series)"
same,binding signal,[5],"13.1 upbm affinity estimate (log intensity, higher = more binding, comparable within an allelic series)"
CCCAGTCC,binding signal,[1],"8.2 upbm affinity estimate (log intensity, higher = more binding, comparable within an allelic series)"
same,binding signal,[3],"8.28 upbm affinity estimate (log intensity, higher = more binding, comparable within an allelic series)"
same,binding signal,[20],"9.59 upbm affinity estimate (log intensity, higher = more binding, comparable within an allelic series)"
same,binding signal,[21],"7.25 upbm affinity estimate (log intensity, higher = more binding, comparable within an allelic series)"
same,binding signal,[22],"9.36 upbm affinity estimate (log intensity, higher = more binding, comparable within an allelic series)"
same,binding signal,[23],"7.27 upbm affinity estimate (log intensity, higher = more binding, comparable within an allelic series)"
same,binding signal,[5],"8.25 upbm affinity estimate (log intensity, higher = more binding, comparable within an allelic series)"
same,binding signal,[24],"7.03 upbm affinity estimate (log intensity, higher = more binding, comparable within an allelic series)"
